Source: PubChem BioAssay
PLK1 PBD inh: qHTS for Inhibitors of PLK1-PDB (polo-like kinase 1 - polo-box domain): Primary Screen | 360,000 tested, 2.8% active | AID 720504, 2013 | Plk1 PBD binding of FITC phosphopeptide, fluorescence polarization | Potency, µM, hits mostly inhibitors; further: series mostly up to about 57 µM; nearly all actives have a fitted effect of over 65% in size
Target sequence (P53350 whole entry, looked up, the tested form may be a part): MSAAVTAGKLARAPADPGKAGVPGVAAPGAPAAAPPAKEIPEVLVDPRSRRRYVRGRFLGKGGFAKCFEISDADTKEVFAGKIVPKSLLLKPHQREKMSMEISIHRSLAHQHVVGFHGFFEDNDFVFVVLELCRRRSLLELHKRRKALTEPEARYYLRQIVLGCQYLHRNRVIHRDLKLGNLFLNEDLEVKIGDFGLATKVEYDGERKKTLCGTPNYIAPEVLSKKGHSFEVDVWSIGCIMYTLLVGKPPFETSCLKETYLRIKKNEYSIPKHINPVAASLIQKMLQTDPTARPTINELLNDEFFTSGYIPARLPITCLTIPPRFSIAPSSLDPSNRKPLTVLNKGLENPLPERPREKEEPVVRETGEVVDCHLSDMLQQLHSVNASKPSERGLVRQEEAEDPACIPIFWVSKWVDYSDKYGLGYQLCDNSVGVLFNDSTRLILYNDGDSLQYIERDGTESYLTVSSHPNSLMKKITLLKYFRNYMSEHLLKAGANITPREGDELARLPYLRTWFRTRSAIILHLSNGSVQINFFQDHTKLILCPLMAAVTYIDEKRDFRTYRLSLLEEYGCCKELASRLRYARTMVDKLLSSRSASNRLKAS
CCT modulator: High-Throughput Screening for Modulators of Cytosolic Chaperonin Activity; purified chaperonin ATPase assay, HTRF ADP detection, 30 min; activity change, % (no concentration beside the values), hits read low; 360,000 tested, 0.3% active; in the data active means activity change below about -30%
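TRiC (40 or 20 nM final, by batch activity) in 30 mM Tris pH 7.4, 100 mM KCl, 5 mM MgCl2, 1 mM DTT was treated with compound at 76 uM single dose, then 10 uM ATP, 30 min at 37 °C. ADP was read by HTRF Transcreener.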
G9a block: qHTS Assay for Inhibitors of Histone Lysine Methyltransferase G9a; Histone-lysine N-methyltransferase EHMT2 (Homo sapiens), Q96KQ7; Potency, µM (highest dose often 102 µM), hits mostly inhibitors; 350,000 tested, 8.8% active; G9a H3K9 monomethylation, AlphaScreen, 2 h; further: nearly all actives have a fitted effect of over 75% in size
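G9a (20 nM) was preincubated 15 min with compound, then reacted 2 h at room temperature with 500 nM biotin-H3K9 peptide and 20 µM SAM. Monomethyl-H3K9 detected by AlphaScreen using anti-H3K9me1 antibody.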
VDR inhibitor: Inhibitors of the vitamin D receptor (VDR): qHTS; Vitamin D3 receptor (Homo sapiens), P11473; VDR-SRC2-3 peptide fluorescence polarization, 2 h; Potency, µM, hits mostly inhibitors; 400,000 tested, 0.93% active; AID 504847, 2011
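Compounds are added to VDR with labelled SRC2-3 coactivator peptide and held 2 h at room temperature. Inhibition of the VDR–peptide interaction is then read as a change in fluorescence polarization.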
Sfp inh: qHTS Assay for Inhibitors of Bacillus subtilis Sfp phosphopantetheinyl transferase (PPTase). Potency, µM, most hits filed as inhibitors. Biochemical Sfp PPTase activity, qHTS. AID 1490, 2009. 310,000 tested, 3.5% active;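 further: the enzyme is Sfp with the accession as filed and its product quenches rhodamine fluorescence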
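Sfp 15 nM + cpd, 15 min RT; start w/ rhodamine-CoA 5 uM, BHQ-2-YbbR 12.5 uM (final); 50 mM Hepes pH 7.6, 10 mM MgCl2, 0.01% NP-40, 0.01% BSA; read 525/598 nm at 0 and 30 min.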
MmCpn inh: Inhibitors of TCP-1 ring complex (TRiC) of Methanococcus maripaludis (MmCpn): qHTS; Chaperonin Mm-Cpn (Methanococcus maripaludis); purified Mm-Cpn ATPase, ADP Transcreener TR-FRET; Potency, µM (titrated, usually from 76.9 µM), usual class: inhibitors; 330,000 tested, 0.031% active; AID 504842, 2011; further: nearly all actives have a fitted effect of over 80% in size
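Purified archaeal chaperonin (25 nM final) was preincubated with compound for 10 min at 37°C, then ATP (10 uM final) was added for 30 min at 37°C in Tris pH 7.4/KCl/MgCl2/DTT buffer. ADP was quantified by HTRF Transcreener TR-FRET.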
Hits are given with their value; – = inactive; ? = inconclusive; · = no result given; ! = a repeat was not active; [ ] = dose if it differs, or a comment. Only some compounds are listed: those with a hit (about 10% of all), similar ones and a draw of the others. Unless noted, the call rests on the fitted dose curve; in most records, active means well fitted curve in the direction sought with a large enough effect; inconclusive means small, poorly fitted or top-dose-only effect, or another doubt; inactive means no such curve, though single readings can be large; an effect the other way counts as inactive or inconclusive.

SMILES | PLK1 PBD inh | CCT modulator | G9a block | VDR inhibitor | Sfp inh | MmCpn inh
CCN1CCN(S(=O)(=O)c2ccc(Cl)c(C(=O)N(C)C(c3ccccc3)c3ccccc3)c2)CC1 | – | – | 8.91µM | – | · | –
CCOc1cc(/C=N/Nc2nncc(-c3ccccc3)n2)ccc1O | 15µM | – | – | – | – | –
CCCCC1CN2CCc3c([nH]c4ccccc34)C2(C)C1 (configuration not stated) | – | – | 79.4µM | – | – | –
Cc1ccccc1C(=O)Nc1cc(S(=O)(=O)N2CCCCC2)ccc1N1CCN(C)CC1 | 6µM | – | ? | – | – | –
Nc1c(/C=C2/C=CC(=O)C(O)=C2)c(=O)nc2sc(CC(=O)N3CCCCC3)nn12 | – | – | 10µM | – | – | –
Cc1ccc(-n2nc(C(=O)Nc3ccc(F)cc3F)c3c4ccccc4n(C)c3c2=O)cc1 | · | · | – | – | · | ·
COC(=O)c1ccc(NC(=O)c2c(C(=O)Nc3ccccc3)sc3nc(C)cc(=O)n23)cc1 | ? | – | – | – | – | –
O=C(c1ccccc1)c1ccc2nc(N3CCN(c4ccc(F)cc4)CC3)c3nncn3c2c1 | · | · | – | – | · | ·
COCCn1ccc2c(OCC(=O)Nc3ccccc3F)cccc2c1=O | · | · | ? | – | · | ·
CCCn1nnc(NC(=S)NC(=O)/C=C/c2ccco2)n1 | – | – | 22µM | – | 56µM | –
O=c1[nH][nH]c(=S)n1-c1ccccc1C(F)(F)F | · | · | · | · | 7.9µM | –
O=S(=O)(c1ccccc1)c1nc(-c2ccccc2)oc1N1CCN(c2cccc(Cl)c2)CC1 | · | · | – | – | · | ·
Cc1ccc(C)c(Cn2c3ccccc3c3cnn(CC(=O)NC(C)CCc4ccccc4)c(=O)c32)c1 (configuration not stated) | · | · | – | – | · | ·
COc1ccc(C)cc1NC(=O)C(=O)NCCc1csc(-c2ccc(C)cc2)n1 | · | · | – | – | · | ·
Cn1c(-c2ccc3c(c2)OCO3)cnc1NCc1ccccc1 | – | – | 25µM | – | – | –
CCOc1ccc(N(C)C(=O)c2oc(=O)c3ccccc3c2-c2ccccc2)cc1 | · | · | – | – | · | ·
Cc1ccc(-c2nn(C)c(=O)c3ccccc23)cc1CNC(=O)CSc1nc2ccccc2o1 | 27µM! | – | ? | – | – | –
COc1cc(CN2CCN(c3cccc(C)c3C)CC2)cc(Br)c1O | – | – | ? | – | – | –
CCCn1cc(S(=O)(=O)c2ccc(OC)cc2)c(=O)c2cc(OCC)ccc21 | – | – | – | – | – | –
Cc1ccc2ncc3c(-c4ccc(F)cc4)nn(-c4cccc(F)c4)c3c2c1 | · | · | – | – | · | ·
CCc1ccc(/C=C2\CN(CC)Cc3c2nc2ccccc2c3C(=O)O)cc1 | – | – | ? | – | 2.5µM | –
CC1=C(C(=O)Nc2ccccc2)C(c2ccncc2)C(C#N)=C(SCC(=O)NC2CC2)N1 (configuration not stated) | – | – | 28.2µM | – | – | –
COc1cccc(/C=C/C(=O)Nc2ccc3nc(N4CCN(C)CC4)cc(C)c3c2)c1OC | · | · | ? | – | · | ·
O=C(Cn1ncc2c3ccccc3n(Cc3cccc(Cl)c3)c2c1=O)N1CCCCC1 | · | · | – | – | · | ·
COc1ccc(C2=CC3=C(Br)C(=O)C(C)(OC(=O)c4cnc5ccccc5n4)C(=O)C3=CO2)cc1 (configuration not stated) | · | · | · | – | – | ·
SMILES | PLK1 PBD inh | CCT modulator | G9a block | VDR inhibitor | Sfp inh | MmCpn inh
CCn1c(SCC(=O)N2CCN(c3ccc(Cl)cc3)CC2)nc2ccccc2c1=O | – | – | 2µM | – | – | –
COc1ccc(CC(=O)Nc2c(C(=O)Nc3ccccc3F)oc3ccccc23)cc1 | · | · | – | – | · | ·
COc1ccc(OC)c(NC(=O)CSc2nnc(Cc3cccn3C)n2CCc2ccccc2)c1 | – | – | 50µM | – | – | –
Nc1cc2nc[nH]c2cc1N | – | – | 18µM | – | – | –
CCC(=O)Nc1c2c(nn1-c1ccccc1C)CSC2 | – | – | – | – | 56.2µM | –
CN(C)CCNC(=O)/C(=C/c1ccc(-c2ccc(Cl)cc2Cl)o1)NC(=O)c1ccccc1 | – | – | ? | – | 39.8µM | –
N#C/C(=N\Nc1ccccc1)C(N)=S | – | – | 1.58µM | – | 17.8µM | –
COc1ccc(NC(=O)/C(C#N)=C/c2ccc(-c3ccccc3C(=O)O)o2)cc1 | – | – | – | – | – | –
Nc1nc(-c2ccco2)nn1C(=O)c1ccc(Cl)cc1 | – | – | – | – | – | –
O=S(=O)(c1cccs1)N1CCN(c2ccc(O)cc2)CC1 | – | – | 35µM | – | ? | –
Brc1cc2[nH]cnc2c2ccccc12 | – | – | ? | – | ? | –
Cc1ccc(C(=O)N2c3ccccc3Sc3ccccc32)cc1 | – | – | · | · | · | ·
N#Cc1nc(Cc2cccc3ccccc23)oc1N1CCN(c2ccccc2)CC1 | – | – | 22µM | – | – | –
CC(C)C(=O)Nc1ccc(NC(=O)c2cccc3c(Br)cccc23)cc1 | 27µM | – | – | ? | – | –
CC(C)CC(=O)Nc1ccc(Nc2ccccc2)cc1 | – | – | 20µM | – | – | –
COc1ccc(Br)c(C(=O)Nc2cc3c(cc2N2CCOCC2)n(C)c(=O)n3C)c1 | · | · | – | – | · | ·
Cc1noc(C)c1-c1cncnc1N1CCN(C)CC1 | · | · | –[0.501 µM] | 32µM | – | ·
COc1cc(/C=C/C(=O)OCC(=O)Nc2ccc(NC(C)=O)cc2)cc(S(=O)(=O)N2CCc3ccccc32)c1OC | – | -45 | – | – | – | –
C=CCN1C=C2C(=O)C(C)(OC(=O)CCC(=O)OC)C(=O)C(Br)=C2C=C1c1ccc(OC)cc1 (configuration not stated) | ? | – | –[12.7 µM] | ? | – | –
CCC(=O)Nc1ccccc1-c1nc2ccccc2n(CC(=O)c2ccc(C)c(C)c2)c1=O | · | · | – | – | · | ·
COc1ccc(NC(=O)Cn2nnnc2-c2ccccc2F)c(C)c1 | · | · | – | – | · | ·
O=C1N/C(=C/c2ccco2)C(=O)N1Cc1ccccc1F | – | – | 31.6µM | – | 50.1µM | –
CC(=O)Nc1c([N+](=O)[O-])cc2[nH]c(=O)[nH]c2c1[N+](=O)[O-] | ? | – | 31.6µM | – | 20µM | –
Cc1ccc(C(=O)CSc2nsc(C)c2C#N)cc1 | 15µM | – | 4.5µM | ? | 20µM | –
